Key:
Test in all cases: PBM binding z-score (relative to random genomic background probes); higher = stronger binding; sequences stand for … in GC…GCGATTGACAGCGTAGAATGAAGG
[1] = system: PPARg:RXRa DBDmut IVT, anti-RXR (DBD mutation: RXRa K156A/R161A, NR concentration 270 nM, RXRa partner concentration 90 nM)
How it was run: (§1)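 Custom Agilent 4×180K protein-binding microarrays carried double-stranded probes, each with a 34-nt variable region. These regions held direct-repeat seeds, single-nucleotide variants, half-site ablations and random human genomic background sequences. Ligand-free nuclear receptor dimers were incubated on the arrays for 1 h, antibodies against each partner (one per run) detected binding, and scanned fluorescence was regression-normalized. Binding z-scores take the random background probes as reference.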

[2] = system: PPARg:RXRa IVT, anti-PPARg (NR concentration 270 nM, RXRa partner concentration 90 nM)
How it was run: as §1

[3] = system: PPARg DBDmut:RXRa IVT, anti-PPARg (DBD mutation: PPARg1 K132A/R137A, NR concentration 270 nM, RXRa partner concentration 90 nM)
How it was run: as §1

[4] = system: PPARg DBDmut IVT, anti-PPARg (DBD mutation: PPARg1 K132A/R137A, NR concentration 270 nM)
How it was run: as §1

[5] = system: PPARg homodimer (NR concentration 180 nM)
How it was run: as §1

[6] = system: PXR:RXRa (NR concentration 270 nM, RXRa partner concentration 90 nM)
How it was run: as §1

[7] = system: PXR homodimer (NR concentration 270 nM)
How it was run: as §1

[8] = system: RARa:RXR (NR concentration 270 nM, RXRa partner concentration 90 nM)
How it was run: as §1

[9] = system: RARa homodimer (NR concentration 270 nM)
How it was run: as §1

[10] = system: RARb:RXRa (NR concentration 270 nM, RXRa partner concentration 90 nM)
How it was run: as §1

[11] = system: RARb homodimer (NR concentration 270 nM)
How it was run: as §1

[12] = system: RARg:RXRa (NR concentration 270 nM, RXRa partner concentration 90 nM)
How it was run: as §1

[13] = system: RARg homodimer (NR concentration 270 nM)
How it was run: as §1

[14] = system: RXRa DBDmut IVT, anti-RXR (DBD mutation: RXRa K156A/R161A, NR concentration 90 nM)
How it was run: as §1

[15] = system: RXRa homodimer (NR concentration 180 nM)
How it was run: as §1

[16] = system: THRa:RXRa (NR concentration 90 nM, RXRa partner concentration 90 nM)
How it was run: as §1

[17] = system: THRa homodimer (NR concentration 90 nM)
How it was run: as §1

[18] = system: VDR homodimer (NR concentration 270 nM)
How it was run: as §1

Sequence	PBM binding z-score [1]	PBM binding z-score [2]	PBM binding z-score [3]	PBM binding z-score [4]	PBM binding z-score [5]	PBM binding z-score [6]	PBM binding z-score [7]	PBM binding z-score [8]	PBM binding z-score [9]	PBM binding z-score [10]	PBM binding z-score [11]	PBM binding z-score [12]	PBM binding z-score [13]	PBM binding z-score [14]	PBM binding z-score [15]	PBM binding z-score [16]	PBM binding z-score [17]	PBM binding z-score [18]
ACTAGCAGGCAAAGTTTGGGTCACTCAAACAAAG	-0.359	0.492	-0.258	-0.0533	0.153	0.68	-0.439	1.32	-0.701	1.07	1.61	0.87	0.559	-0.386	0.711	2.14	0.949	0.233
GTACCAAGGTGTATAGGTCGTTGATGAGTAGGCG	0.000885	0.719	-0.0523	0.342	0.75	0.265	0.0316	0.833	0.17	0.755	0.761	0.597	0.288	0.186	0.791	0.249	-0.307	0.945
GTACCAAGGTGAATAGGTCGTTGCTGAGTAGGCG	1.82	2.55	-0.221	0.00615	0.964	0.496	-0.427	1.55	-0.268	1.96	1.71	2.56	1.13	-0.0766	1.53	1.8	0.155	-0.166
TCTAGCAGGCCAGTGGGTCACTCAAGAGGTACGG	2.62	3.66	-0.249	-0.535	-0.0883	0.324	-0.497	1.16	-0.945	1.48	1.64	1.37	1.24	-0.186	1.18	0.549	-0.701	-0.424
TAGCCTAGGTCATCGGCCAGTATACCACGCGAAC	1.44	2.98	1.05	0.00127	1.6	1.62	-0.365	2.58	-0.512	3.75	2.9	4.27	4.72	1.02	3.08	2.76	1.11	0.802
CCTACTGGGGCATCAGGTCATTGATATCAACGTT	5.37	6.32	1.29	0.377	2.41	1.8	0.7	2.41	0.207	2.36	2.89	2.6	2.39	0.331	1.87	3.19	2.71	2.06
GCTGCTAGGTCAGGTGGGTCAGCTAACGGGTACG	2.85	3.22	0.103	-0.61	1.05	1.28	-0.409	1.66	-0.0518	3.56	3.64	3.41	4.26	0.0363	2.07	2.57	0.719	0.861
GCTATTAGTTGAAAGGGCAGCCGAATGATTCTCG	0.343	0.268	-0.735	-0.14	0.871	0.09	0.28	0.515	0.871	1.78	1.51	0.552	0.863	0.695	0.636	-0.12	-0.775	-0.507
TCTGCTCGGTCAACGATGGTCAGCTAATCTGCTA	1.1	1.1	-0.37	-0.828	-0.45	-0.246	-1.09	-0.0627	-0.906	2.59	1.65	1.41	2.83	0.129	0.25	0.269	-0.89	-0.978
TCTCTGAGGACACGAAGGTCAGAGCTTTCCAGAG	1.47	1.68	0.539	-0.166	0.898	2.18	1.25	2.04	-0.145	3.29	3.87	3.32	3.9	1.21	1.92	4.11	4.02	1.71
TCTATTAGTTGAAGAGCAACCGACGAGTCCGTTT	2.11	-0.0307	-0.198	0.372	0.184	0.265	0.467	-0.0573	0.544	0.129	-0.385	-0.11	-0.0161	1.36	0.301	-0.14	-0.463	1.23
TCTCGCAGGCCAGAGGGTCACTCAAGAGGTACGG	0.998	0.394	-0.712	-0.719	0.381	1.62	-0.348	2.25	-0.311	2.45	2.75	2.79	2.32	0.313	2.76	1.73	0.0741	0.536
ACAGACAGGTGAGTGAAGGTAACTCAGCTGGACG	0.432	0.804	0.0951	0.079	-0.0829	-0.379	-0.472	0.0819	-0.173	0.67	0.005	0.297	0.64	-0.506	0.428	1.51	-0.394	-0.355
CCGACTCGGGCAGAAAGGTTACCATACCATCCGG	-0.0361	0.238	-1.52	-1.19	0.529	0.674	-0.293	1.33	-0.25	1.74	1.59	1.41	1.02	-0.246	1.6	1.01	-0.699	-0.0904
GGAACGAGGGCATTCGAGTGGATAGCATGGCGAT	2.7	1.91	0.297	-0.551	-0.225	0.6	-0.278	0.17	-0.0575	1.74	0.402	0.904	1.23	2.83	0.651	1.69	-0.704	1.87
TCGAGTAGTTTAGTCGGGGCATTCAGCCAACATA	1.24	-0.182	-0.281	-0.699	-0.472	0.139	-0.0137	0.146	-0.408	0.0588	0.253	-0.495	-0.511	0.57	-0.338	0.245	0.214	0.234
TTTCAAAGTTCAAAGGTAACGTAAGTATCCACAC	0.271	2.61	1.49	1.37	3.4	5.62	4.59	6.38	1.45	4.99	3.87	6.29	5.88	4.68	7.2	3.58	0.252	4.68
ATCGAAAGGTCGAGGTGCGTATAGAGAAAGGGAA	-0.194	1.03	0.819	0.0547	1.09	2.33	0.0206	3.2	0.4	3.98	2.47	4.3	4.33	0.96	4.37	1.77	-0.562	0.304
CCGACTGGGGCAAAGGTTCCCATACTCAGTACGA	4.43	4.51	-0.428	-0.816	-0.0222	-0.128	-0.291	0.588	0.117	0.831	0.64	0.839	0.494	-0.0939	0.724	-0.141	-0.168	-0.00727
CATACAGGGTCAGCTAGGCCAGGGTAGGGACGGC	0.462	2.48	0.368	0.335	1.37	2.18	-0.00796	3.16	0.91	4.02	3.59	4.48	5.13	0.607	4.42	3.28	1.26	1.47
TCTATTAGTTGAAGGGCAACCGTCGAGTCCGTTT	2.35	0.992	0.699	1.21	0.883	0.735	0.911	0.24	1.09	1.63	1.41	0.513	0.573	1.63	0.558	0.234	0.122	1.61
AATACAGGGTCACTATGCCAGAGTAGGTACGAAT	3.26	4.74	1.77	1.8	1.62	2.9	0.523	3.67	1.11	4.01	2.83	4.76	4.14	2.94	5.15	3.31	1.27	2.48
CGTCAAAGTTCAAGGTACCGTAACAGAAAGCAGC	0.47	1.61	0.0848	0.822	2.35	3.99	2.46	3.45	0.789	5.08	3.94	5.07	6.14	4.56	4.33	2.06	0.154	3.09
TCTAGTAGATCAAAGGTTAAGAAAGCCGAAGCCT	2.37	3.82	0.0215	0.532	1.09	1.86	-0.328	2.97	0.336	1.72	1.26	1.37	0.721	0.713	3.04	1.19	-0.728	-0.063
GCAGACAGGTGAAACGCAGGTAATTCAGGGTGGC	0.893	0.576	-0.406	-0.569	0.0586	-0.158	-0.351	0.462	-0.448	0.697	0.413	0.684	0.304	-0.376	0.614	1.38	-0.381	-0.586
CCTATTAGTTGACCATAAGGGCAATCGAAGCTCG	0.549	0.361	0.362	0.72	1.56	0.609	0.878	0.531	2.18	1.38	1.72	1.12	1.22	0.557	0.516	1.47	1.18	1.13
ACAGACAGGTGAGTAAAGGTAACTCAGCTGGACG	0.353	1.07	0.151	-0.231	-0.162	0.082	-0.77	1.06	-0.0924	0.798	0.365	0.666	0.622	-0.605	0.915	1.67	-0.828	-0.485
CAAACTAGGTCACGAAAGGTCAAAGGCGAATGAC	8.48	9.08	4.73	2.51	5.53	7.28	2.45	8.15	3.08	5.86	5.95	8.09	8.64	1.99	8.7	5.15	2.55	3.38
GGAACGAGGGCAAGGTGATAGCAGAGTTTGATGG	3.43	3.26	-0.452	-0.737	0.922	0.851	1.06	0.793	0.23	2.78	2.04	1.26	2.2	1.62	0.928	1.89	0.882	2.05
